Compound activity (PubChem)
HCV inh: qHTS Assay for Inhibitors of Hepatitis C Virus (HCV); AID 651820, 2012; Potency, µM (series often up to 41.8 µM), inactives show at the top dose activity change, negative = inhibition, usual class: inhibitors; Huh7.5.1 HCVcc-Cre infection, luciferase reporter, 44 h; 340,000 compounds, 3.4% hits; active means well fitted inhibition curve with a large enough effect; inconclusive means small, poorly fitted or top-dose-only effect, or another doubt; inactive means no such curve, though single readings can be large or run the other way
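Infectious HCV cell culture screen: compound-treated cells (1,000/well, pre-plated 4 h) are infected with HCVcc-Cre at roughly 0.5 moi and grown 44 h. Infection is quantified by luciferase signal after 15 min substrate incubation at room temperature.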
VACV mCherry inh: qHTS for Stage-Specific Inhibitors of Vaccinia Orthopoxvirus: mCherry Reporter Primary qHTS | Vaccinia virus mCherry reporter infection, fluorescence | 310,000 compounds, 0.63% hits | Potency, µM (top dose mostly 36.5 µM), inactives show top-dose activity change, negative = inhibition, usual class: inhibitors; calls by dose curve; tested in A549 cells; further: nearly all actives have a fitted effect of over 35% in size
Marburg entry inh: qHTS for inhibitors of binding or entry into cells for Marburg Virus | Potency, µM (series often up to 37.8 µM), inactives show at the highest dose activity change, negative = inhibition, most hits filed as inhibitors | 300,000 compounds, 1.8% hits | Marburg virus pseudotyped entry inhibition, cell reporter; calls by dose curve; tested in HEK293 cells
VACV Venus inh: qHTS for Stage-Specific Inhibitors of Vaccinia Orthopoxvirus: Venus Reporter Primary qHTS; Vaccinia virus Venus reporter expression, fluorescence; Potency, µM (series often up to 36.5 µM), inactives show at the highest dose activity change, negative = inhibition, usual class: inhibitors; 330,000 compounds, 0.46% hits; AID 720580, 2013; calls by dose curve; tested in A549 cells; further: nearly all actives have a fitted effect of over 30% in size
FMDV antiviral: High Throughput Screening for Foot and Mouth Disease Virus Antivirals; FMDV antiviral cell-based qHTS; Potency, µM (series often up to 57.9 µM), for the others: top-dose activity change, negative = inhibition, hits mostly inhibitors; 410,000 compounds, 1.2% hits; calls by dose curve; tested in HEK293T cells; further: read-out not given here; nearly all actives have a fitted effect of over 45% in size
LASV entry inh: qHTS for Inhibitors of binding or entry into cells for Lassa Virus; Lassa virus pseudotype entry inhibition, cell reporter; Potency, µM (highest dose often 37.9 µM), for inactives: top-dose activity change, negative = inhibition, usual class: inhibitors; 300,000 compounds, 1.2% hits; AID 540256, 2011; calls by dose curve; tested in HEK293 cells; further: nearly all actives have a fitted effect of over 50% in size
The depositor's hits bear a star; i = inactive; ? = inconclusive; · = no result given; [ ] = another dose, or the depositor's remark. Sampled rows, rich in hits. Any-hit rate of the full collection: about 5.3%. On the % scale 0 is the no-effect control and ±100 the full control effect; potency means the concentration at half of the fitted maximal effect.

SMILES	HCV inh	VACV mCherry inh	Marburg entry inh	VACV Venus inh	FMDV antiviral	LASV entry inh
CCn1cc(CNC(=O)c2ccc(OC3CCN(Cc4ccccn4)CC3)cc2)cn1	10µM*	?	-1%[46.1 µM]	-13%	?	?
NC(=S)N/N=C1/CCSc2ccc3ccccc3c21	?	14µM*	?	?	?	-12%
C#CCOCCOCCOCCNc1nc(N2CCN(C(=O)CCCCCCCCCCNC(=O)[C@H](CCCCN)n3cc(C[C@@H](C)CC)nn3)CC2)nc(N2CCN(C(=O)CCCCCCCCCCNC(=O)[C@H](CCCCN)n3cc(C[C@@H](C)CC)nn3)CC2)n1	-11%[8.37 µM]	?	·	11µM*	40µM*	·
Cn1nc(-c2ccc(C(=O)Nc3ccc(F)cc3)cc2)c2ccccc2c1=O	?	0%	?	-5%	40µM*	?
CCNc1ncc2nc(CCc3ccccc3)c(=O)n(C[C@H]3CCCO3)c2n1	·	·	·	·	9%	·
COc1ccc(Nc2ncnc3scc(-c4ccc(F)cc4)c23)cc1	·	-14%	·	-1%	?	-18%[46.1 µM]
O=C(NCC1(c2ccccc2)CCCC1)C(=O)NCC1(c2ccccc2)CCCC1	12%	-18%	?	-7%	-3%	15%
CCc1cccc(NC(=O)c2ccc(CNS(=O)(=O)c3ccc4c(c3)C(C)(C)C(=O)N4C)cc2)c1	·	-17%	·	-18%	22µM*	?
O=C(c1ccc2c(Cl)c3c(nc2c1)CCCC3)N1CCN(c2cccc(C(F)(F)F)c2)CC1	·	-9%	5%[46.1 µM]	-9%	22%	17%[46.1 µM]
N#CC1=C(N)N2C(=C(C#N)C1c1ccc(Br)cc1)Nc1ccccc12 (configuration not stated)	6.3µM*	·	9.2µM*	·	?	?
NC(=O)c1cn(C2OC(CO)C(O)C2O)c2ncnc(N)c12 (configuration not stated)	?	0.32µM*	0.073µM*	0.32µM*	?	0.29µM*
FC(F)(F)c1cc(-c2ccccc2)nc(N2CCCCC2)n1	-23%	·	-2%	-7%	-1%	-2%
CCNC(=O)CSc1nnc(-c2cccc(S(=O)(=O)N3CCOCC3)c2)o1	9%	11µM*	19%[46.1 µM]	?	-6%	27%
O=C1c2ccccc2NC(c2ccc3c(c2)OCCO3)N1c1ccc2c(c1)OCCO2 (configuration not stated)	-8%	·	8.9µM*	-11%	-12%	?
COc1ccc2c(C)cc(SCC(=O)NC3CCCC3)nc2c1	-15%	·	·	·	?	·
Cc1ccccc1-n1c(SCC(N)=O)nc2sc(-c3ccccc3)cc2c1=O	7%	·	-6%	?	-18%	0%
Cc1ccc(C(=O)Nc2cccc3ccccc23)cc1	-15%	·	·	·	47%	·
Cc1ccc(COc2ccc(-c3cc(C(F)(F)F)n4nc(C)cc4n3)cc2)cc1	·	-1%	4%[46.1 µM]	-9%	-4%	20%[46.1 µM]
Clc1ccc(-c2cc(-c3ccccc3)on2)cc1	?	i	·	-12%	51%	·
COc1cccc(CN(C)Cc2cc(=O)oc3c(C)c(C)ccc23)c1	?	·	·	·	-27%	·
CN1CCN(c2ncc3nc(-c4ccccc4)c(=O)n(C4CC4)c3n2)CC1	·	·	·	·	-7%	·
O=S1(=O)N[C@@H](Cc2ccccc2)COc2cccc(N3CCCCC3)c21	·	·	·	·	·	4%[46.1 µM]
COc1ccc(CNC(=O)CC2C[C@H](C(=O)N3CCOCC3)[C@@]3(CCC4CCCC4)c4[nH]c5ccccc5c4CCN3C2=O)cc1OC (some centres not stated)	7.9µM*	-10%	·	-13%	9%	·
C=CCCC(=O)Nc1nc(C)c(-c2csc(Nc3cccc(OC)c3)n2)s1	6.3µM*	?	·	?	-22%	·
CCCSC1=C(C#N)C(c2cccs2)C(C(=O)Nc2ccccc2)=C(C)N1 (configuration not stated)	11µM*	·	?	?	-24%	?
SMILES	HCV inh	VACV mCherry inh	Marburg entry inh	VACV Venus inh	FMDV antiviral	LASV entry inh
CCn1c(SCC(=O)N/N=C/c2c[nH]c3ccccc23)nnc1-c1ccc(C(C)(C)C)cc1	?	?	?	-25%	?	4.5µM*
COCC1CCCN(Cc2cn(Cc3ccccc3)nc2-c2cc3ccccc3o2)C1 (configuration not stated)	?	-21%	2.5µM*	-25%	-13%	?
COc1ccc(CCNc2ccc(C(CC(N)=O)NC(=O)c3ccc(Br)cc3)cc2[N+](=O)[O-])cc1 (configuration not stated)	7%	-19%	·	13µM*	-25%	·
C=C(C)COc1ccc(-c2[nH]ncc2-c2ccccc2)c(O)c1	-22%	·	?	?	?	8.9µM*
CCCCn1c(=O)[nH]c(=O)c2c(C(=O)OCC)cc(-c3cccs3)nc21	10µM*	-3%	?	-3%	?	?
C=C1CCN(C(C)C(=O)O)S(=O)(=O)c2ccccc21 (configuration not stated)	1.4µM*	-11%	·	-5%	63%	·
O=C(c1cc(COc2ccc3ncccc3c2)on1)N1CCC(O)CC1	8.9µM*	-30%	?	-20%	-27%	-26%
CN(C)c1ccc(-c2ccnc3c2CC(C)(C(=O)Nc2ccc(Cl)c(C(F)(F)F)c2)O3)cc1 (configuration not stated)	·	-29%	·	-28%	-37%	·
CC1(C)CC(NC(=O)c2cccc(S(=O)(=O)N(Cc3ccccc3)c3ccccc3)c2)CC(C)(C)N1	2.2µM*	-21%	?	?	-14%	-47%
O=C1c2ccccc2C(=O)c2c(NCCc3ccc(O)cc3)ccc(NCCc3ccc(O)cc3)c21	·	·	21µM*	·	·	5.2µM*
CN1C(=O)c2ccccc2Sc2ccc(NC(=O)COc3ccc(Cl)cc3)cc21	·	-2%	·	-25%	?	?
CCn1c(-c2cccc(OC)c2)nc2cc(NC(C)=O)cc(C(=O)N(C)CC3COCCO3)c21 (configuration not stated)	·	-3%	·	0%	2%	·
Cc1ccc(NC(=O)N2CCCCCC2)cc1C	11%	-8%	?	-15%	32%	-16%[46.1 µM]
Cc1ccc(O)c(NC(=O)CSc2n[nH]c(C)c2[N+](=O)[O-])c1	?	2.5µM*	?	?	-22%	-17%[46.1 µM]
COc1cc2c(cc1NC(=O)c1cccc([N+](=O)[O-])c1C)oc1ccccc12	2µM*	·	-28%	·	20%	-6%
COC(=O)c1scc(-c2ccc(C)cc2)c1S(=O)(=O)Nc1cc(C)ccc1OC	·	-10%	·	-1%	12%	-24%[46.1 µM]
